From PubChem BioAssay (NCATS)
Inconclusive results are not listed. The source made the active and inactive calls. Calls come from the whole dose curve; as a rule, active = well fitted inhibition curve with a large enough effect; inconclusive = small, poorly fitted or top-dose-only effect; inactive = flat fitted curve, though single readings scatter.

Assays:
Assay in all cases: qHTS profiling for inhibitors of Plasmodium falciparum proliferation (AID 504749); note: nearly all actives have a fitted effect of over 60% in size
Details in all cases: P. falciparum in erythrocytes, SYBR Green DNA, 72 h; series mostly up to 28.7 µM
[1] = test system: CP262
Outline: (§1)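 In a 72 h erythrocytic culture (37 C, humidified, 5% CO2) at 2.5% hematocrit and 0.3% starting parasitemia, compounds were tested; SYBR Green I in detergent lysis buffer stained parasite DNA overnight.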

[2] = test system: CP265
Outline: as §1

[3] = test system: CP266
Outline: as §1

[4] = test system: CP268
Outline: as §1

[5] = test system: CP269
Outline: as §1

[6] = test system: CP286
Outline: as §1

[7] = test system: CP291
Outline: as §1

[8] = test system: CP297
Outline: as §1

[9] = test system: CP305
Outline: as §1

[10] = test system: CP315
Outline: as §1

Measured: Potency
Potency is the fitted concentration of half-maximal effect.

CCCCCCOc1ccccc1C(N)=O
inactive: all assays above

Cc1nc2ccccc2n1Cc1ccc(Cl)cc1
not listed: [1] | [2] | [3]
inactive: all other assays above

COC(=O)C1=C(C)NC(C)=C(C(=O)OCC(C)C)C1c1ccccc1[N+](=O)[O-] (stereo not given)
active: [6] 8.91 µM | [7] 12 µM | [8] 16.9 µM

CN1[C@@H](CC(=O)c2ccccc2)CCC[C@H]1C[C@H](O)c1ccccc1
inactive: [1] | [3] | [4] | [5] | [8] | [10]

O=C(CCN1CCN(CCO)CC1)N1c2ccccc2Sc2ccc(C(F)(F)F)cc21
inactive: [4] | [8] | [9] | [10]
active: [2] 3.98 µM | [6] 12.6 µM

Cc1[nH]cnc1CN1CCc2c(c3ccccc3n2C)C1=O
inactive: all assays above

CCCCCCCCCCCC(=O)[O][Sn]([CH2]CCC)([CH2]CCC)[O]C(=O)CCCCCCCCCCC
not listed: [6]
inactive: all other assays above

O=C(O)[C@H](O)[C@@H](O)[C@H](O)[C@H](O)CO
inactive: all assays above

Oc1c(Br)cc(Br)c2cccnc12
not listed: [1]
inactive: all other assays above

COc1cc(CNC(=O)CCCC/C=C/C(C)C)ccc1O
not listed: [3]
inactive: all other assays above

CCCC(=O)OC[C@@H](OC(=O)CCC)[C@@H](OC(=O)CCC)[C@H](Cn1c2nc(=O)[nH]c(=O)c-2nc2cc(C)c(C)cc21)OC(=O)CCC
not listed: [2] | [6] | [9]
inactive: all other assays above

CCC1C(=O)OCC1Cc1cncn1C (stereo not given)
inactive: all assays above

CN1[C@@H]2CC[C@H]1CC(OC(c1ccccc1)c1ccccc1)C2 (stereo not given in full)
inactive: [3] | [8] | [10]
active: [6] 11.2 µM

NC(=O)C(c1ccccc1)(c1ccccc1)[C@@H]1CCN(CCc2ccc3c(c2)CCO3)C1
inactive: [3] | [5] | [10]

O=C(/C=C/c1ccccc1)NCCO
inactive: all assays above

CC(N)C(=O)OC(C)(C)Cc1ccc(Cl)cc1 (stereo not given)
active: [8] 9.53 µM
inactive: [1] | [3] | [10]

Nc1c(CC(=O)O)cccc1C(=O)c1ccc(Br)cc1
not listed: [8]
inactive: all other assays above

N=c1ccn2c(n1)O[C@H]1[C@H](O)[C@@H](CO)O[C@H]12
not listed: [8]
inactive: all other assays above

O=c1[nH]c2ccccc2n1CCCN1CCN(C(c2ccccc2)c2ccccc2)CC1
inactive: [1] | [10]

COc1cc(/C=C/C(=O)CC(=O)/C=C/c2ccc(O)c(OC)c2)ccc1O
active: [8] 13.5 µM

Nc1ccc(O)c(C(=O)O)c1
not listed: [3]
inactive: all other assays above

O=C(O)/C=C/C(O)c1ccc(Cl)cc1 (stereo not given)
inactive: all assays above

CCOc1ccc2nc(S(N)(=O)=O)sc2c1
not listed: [7]
inactive: all other assays above

O=C1CN(/N=C/c2ccc(-c3ccc([N+](=O)[O-])cc3)o2)C(=O)N1
not listed: [1]
inactive: all other assays above

CC(=O)[C@]1(O)Cc2c(O)c3c(c(O)c2[C@@H](O[C@H]2C[C@H](N)[C@H](O)[C@H](C)O2)C1)C(=O)c1c(O)cccc1C3=O
active: [1] 15.1 µM | [4] 12 µM | [5] 9.53 µM | [6] 2.24 µM | [7] 9.53 µM | [8] 13.5 µM | [9] 7.57 µM

C[S+](CC[C@H](N)C(=O)O)C[C@H]1O[C@@H](n2cnc3c(N)ncnc32)[C@H](O)[C@@H]1O (stereo not given in full)
not listed: [2] | [3]
inactive: all other assays above

CN1CCN(c2cc3c(nn2)Oc2ccccc2N3C)CC1
not listed: [3]
inactive: all other assays above

O=C(O)c1cc(O)c(O)c(O)c1
not listed: [1]
inactive: all other assays above

CCCSc1ccc2nc(NC(=O)OC)[nH]c2c1
inactive: all assays above

CN(C)c1ccc(C(=C2C=CC(=[N+](C)C)C=C2)c2ccccc2)cc1
inactive: [1]
active: [2] 11.2 µM | [3] 12 µM | [5] 10.7 µM | [6] 2 µM

CCCCCC[C@@H](O)C/C=C\CCCCCCCC(=O)O
not listed: [3]
inactive: all other assays above

CC1OC1P(=O)(O)O (stereo not given)
inactive: all assays above

CC1(C)[C@@H](O)CC[C@]2(C)[C@H]3C(=O)C=C4[C@@H]5C[C@@](C)(C(=O)O)CC[C@]5(C)CC[C@@]4(C)[C@]3(C)CC[C@@H]12
not listed: [3]
inactive: all other assays above

c1ccc2sc(SSc3nc4ccccc4s3)nc2c1
not listed: [3]
inactive: all other assays above

Nc1cc(-c2ccncc2)c[nH]c1=O
inactive: all assays above
